# PubChem BioAssay (NCATS)
# Records with an inconclusive call do not appear. Entries that show only a call come without a potency. The source made the active and inactive calls. Calls follow the shape of the dose curve; as a rule, active = well fitted inhibition curve with a large enough effect; inconclusive = small, poorly fitted or top-dose-only effect; inactive = flat fitted curve, though single readings scatter.
# Columns and labels:
# Assay in all cases: qHTS profiling for inhibitors of Plasmodium falciparum proliferation (AID 504749); also: nearly all actives have a fitted effect of over 60% in size
# Conditions in all cases: P. falciparum in erythrocytes, SYBR Green DNA, 72 h; series mostly up to 28.7 µM
# CP260 = tested on: CP260
# Procedure, shortened: (§1)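 In a 72 h erythrocytic culture (37 C, humidified, 5% CO2) at 2.5% hematocrit and 0.3% starting parasitemia, compounds were tested; SYBR Green I in detergent lysis buffer stained parasite DNA overnight.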
# CP262 = tested on: CP262
# Procedure, shortened: as §1
# CP265 = tested on: CP265
# Procedure, shortened: as §1
# CP266 = tested on: CP266
# Procedure, shortened: as §1
# CP268 = tested on: CP268
# Procedure, shortened: as §1
# CP269 = tested on: CP269
# Procedure, shortened: as §1
# CP286 = tested on: CP286
# Procedure, shortened: as §1
# CP291 = tested on: CP291
# Procedure, shortened: as §1
# CP297 = tested on: CP297
# Procedure, shortened: as §1
# CP305 = tested on: CP305
# Procedure, shortened: as §1
# Potency is read from the fitted curve at half-maximal effect.
Structure (SMILES),Potency (CP260),Potency (CP262),Potency (CP265),Potency (CP266),Potency (CP268),Potency (CP269),Potency (CP286),Potency (CP291),Potency (CP297),Potency (CP305)
Oc1ccccc1C=NCc1ccccc1,inactive,inactive,inactive,inactive,inactive,inactive,inactive,inactive,inactive,inactive
CCCCC(CC)COC(=O)c1ccc(N(C)C)cc1 (stereo not drawn),inactive,inactive,inactive,inactive,inactive,inactive,inactive,inactive,inactive,inactive
C[C@@H](O)[C@H]1C(=O)N2C(C(=O)O)=C(S[C@@H]3CN[C@H](CNS(N)(=O)=O)C3)[C@H](C)[C@H]12,inactive,inactive,inactive,inactive,inactive,inactive,inactive,inactive,inactive,inactive
CCOC(=O)c1ccc(N)cc1,inactive,inactive,inactive,inactive,inactive,inactive,inactive,inactive,inactive,inactive
COP(=O)(OC)OC(c1ccc(Cl)cc1)P(=O)(OC)OC (stereo not drawn),inactive,inactive,inactive,inactive,inactive,inactive,inactive,inactive,inactive,inactive
COc1ccc(/C=N/NC(=O)c2ccncc2)cc1OC,inactive,inactive,inactive,inactive,inactive,inactive,inactive,inactive,inactive,inactive
O=C(Nc1ccc([N+](=O)[O-])cc1)Nc1ccc([N+](=O)[O-])cc1,3550 nM (active),inactive,inactive,inactive,inactive,inactive,3160 nM (active),inactive,inactive,inactive
Cl/C(=C\n1cncn1)c1ccc(Cl)cc1Cl,inactive,inactive,inactive,inactive,inactive,inactive,inactive,inactive,inactive,inactive
CCN(CC)CCNc1ccc(CO)c2sc3ccccc3c(=O)c12,794 nM (active),inactive,1580 nM (active),5360 nM (active),3380 nM (active),1900 nM (active),2000 nM (active),4780 nM (active),1690 nM (active),3790 nM (active)
O=C(NCCc1c[nH]c2ccccc12)c1cccnc1,inactive,inactive,inactive,inactive,inactive,inactive,inactive,inactive,inactive,inactive
CCOc1ccccc1OCCN[C@H](C)Cc1ccc(OC)c(S(N)(=O)=O)c1,inactive,inactive,inactive,inactive,inactive,inactive,inactive,inactive,inactive,inactive
Cc1cc(NS(=O)(=O)c2ccc(N)cc2)nc(C)n1,inactive,inactive,inactive,inactive,inactive,inactive,inactive,inactive,inactive,inactive
O=C(O)C(Cc1cc(I)c(O)c(I)c1)c1ccccc1 (stereo not drawn),inactive,inactive,inactive,inactive,inactive,inactive,inactive,inactive,inactive,inactive
CN1CCC[C@@H]1CCO[C@](C)(c1ccccc1)c1ccc(Cl)cc1,inactive,inactive,inactive,,,,,,,
CCOC(=O)Nc1ccc2c(c1)N(C(=O)CCN1CCOCC1)c1ccccc1S2,inactive,inactive,inactive,inactive,inactive,inactive,inactive,inactive,inactive,inactive
CC(C)CCCC(C)N (stereo not drawn),inactive,inactive,inactive,inactive,inactive,inactive,inactive,inactive,inactive,inactive
C#C[C@]1(OC(C)=O)CC[C@H]2[C@@H]3CCC4=C/C(=N/O)CC[C@@H]4[C@H]3CC[C@@]21CC,inactive,inactive,inactive,inactive,inactive,inactive,inactive,inactive,inactive,inactive
CCN1/C(=C/C=C/c2sc3ccccc3[n+]2CC)Sc2ccccc21,158 nM (active),190 nM (active),224 nM (active),675 nM (active),536 nM (active),379 nM (active),50.1 nM (active),379 nM (active),849 nM (active),190 nM (active)
CC(C)(C)NC[C@H](O)COc1cccc2c1CCCC2=O,inactive,inactive,inactive,inactive,inactive,inactive,inactive,inactive,inactive,inactive
CC(=O)OC[C@H]1O[C@@H](n2ncc(=O)[nH]c2=O)[C@H](OC(C)=O)[C@@H]1OC(C)=O,inactive,inactive,inactive,inactive,inactive,inactive,inactive,inactive,inactive,inactive
CCCCN=C(N)N=C(N)N,inactive,inactive,inactive,inactive,inactive,inactive,inactive,inactive,inactive,inactive
CC(=O)NCCCCCC(=O)O,inactive,inactive,inactive,inactive,inactive,inactive,inactive,inactive,inactive,inactive
O=C1C(CCS(=O)c2ccccc2)C(=O)N(c2ccccc2)N1c1ccccc1 (stereo not drawn),inactive,inactive,inactive,inactive,inactive,inactive,inactive,inactive,inactive,inactive

Structure (SMILES),Potency (CP260),Potency (CP262),Potency (CP265),Potency (CP266),Potency (CP268),Potency (CP269),Potency (CP286),Potency (CP291),Potency (CP297),Potency (CP305)
FC(F)(F)C(F)(F)C(F)(F)C(F)(F)C(F)(F)C(F)(F)C(F)(F)C(F)(F)Br,inactive,inactive,inactive,inactive,inactive,inactive,inactive,inactive,inactive,inactive
Cc1c(-c2ccccc2)oc2c(C(=O)OCCN3CCCCC3)cccc2c1=O,inactive,inactive,inactive,inactive,inactive,inactive,inactive,inactive,inactive,inactive
N#CCC(=O)NN,inactive,inactive,inactive,inactive,inactive,inactive,inactive,inactive,inactive,inactive
Cc1cccc(C)c1NC(=O)c1ccccc1C(=O)O,inactive,inactive,inactive,inactive,inactive,inactive,inactive,inactive,inactive,inactive
Cc1ccccc1OCC(O)CO (stereo not drawn),inactive,inactive,inactive,inactive,inactive,inactive,inactive,inactive,inactive,inactive
Nc1ccc(S(=O)(=O)Nc2cnc3ccccc3n2)cc1,inactive,inactive,inactive,inactive,inactive,inactive,inactive,inactive,inactive,inactive
CCCCNc1ccc(C(=O)OCCOCCOCCOCCOCCOCCOCCOCCOCCOC)cc1,inactive,inactive,inactive,inactive,inactive,inactive,inactive,inactive,inactive,inactive
C#C[C@]1(O)CC[C@H]2[C@@H]3CCc4cc(OC)ccc4[C@H]3CC[C@@]21C,inactive,inactive,inactive,inactive,inactive,inactive,inactive,inactive,inactive,inactive
CCCCCCCC/C=C\CCCCCCCCN,inactive,inactive,inactive,inactive,inactive,inactive,inactive,inactive,inactive,inactive
C=CCN1CCc2nc(N)sc2CC1,inactive,inactive,inactive,inactive,inactive,inactive,inactive,inactive,inactive,inactive
CC(=O)Nc1ncc([N+](=O)[O-])s1,inactive,inactive,inactive,inactive,inactive,inactive,inactive,inactive,inactive,inactive
O[C@@H](c1cc(C(F)(F)F)nc2c(C(F)(F)F)cccc12)[C@H]1CCCCN1,31.6 nM (active),190 nM (active),35.5 nM (active),601 nM (active),151 nM (active),53.6 nM (active),112 nM (active),151 nM (active),107 nM (active),213 nM (active)
CCC(CC)(CC(=O)Nc1cccc(/C=C/c2nc(C3CCC3)cs2)c1)C(=O)O,inactive,inactive,inactive,inactive,inactive,inactive,inactive,inactive,inactive,inactive
CC(=O)Oc1ccc(C)cc1,inactive,inactive,inactive,inactive,inactive,inactive,inactive,inactive,inactive,inactive
CCOC(=O)[C@H](CCc1ccccc1)N[C@@H](C)C(=O)N1[C@H](C(=O)O)C[C@H]2CCCC[C@@H]21,inactive,inactive,inactive,inactive,inactive,inactive,inactive,inactive,inactive,inactive
CCOc1ccc(NC(C)=O)cc1,inactive,inactive,inactive,inactive,inactive,inactive,inactive,inactive,inactive,inactive
CCc1oc2ccccc2c1C(=O)c1cc(I)c(O)c(I)c1,inactive,inactive,inactive,inactive,inactive,inactive,inactive,inactive,inactive,inactive
CC(=O)OCC(=O)[C@H]1CC[C@H]2[C@@H]3CCC4=CC(=O)CC[C@]4(C)[C@H]3CC[C@]12C,inactive,inactive,inactive,inactive,inactive,inactive,inactive,inactive,inactive,inactive
CC(=O)NC(=O)c1ccccc1O,inactive,inactive,inactive,inactive,inactive,inactive,inactive,inactive,inactive,inactive
CCCCCCCCCCCCCCCCO,inactive,inactive,inactive,inactive,inactive,inactive,inactive,inactive,inactive,inactive
COc1cc([C@H]2Oc3cc([C@H]4Oc5cc(O)cc(O)c5C(=O)[C@@H]4O)ccc3O[C@@H]2CO)ccc1O,inactive,inactive,inactive,inactive,inactive,inactive,inactive,inactive,inactive,inactive
CC(=O)Nc1ccc(S(=O)(=O)Nc2ccc([N+](=O)[O-])cc2)cc1,inactive,inactive,inactive,inactive,inactive,inactive,inactive,inactive,inactive,inactive
O=S(=O)(O)c1ccc(O)cc1,inactive,inactive,inactive,inactive,inactive,inactive,inactive,inactive,inactive,inactive
